From PubChem BioAssay
Inconclusive results are not listed. Active and inactive are the calls of the source. Unless noted, no cut-off is given here; in the data, nearly all actives have AC50 up to about 26 µM.

What was measured:
[1] = growth inhibition of DIPG glioma cells, dose response, cell-based, SU-DIPG-XVII, MIPE5.0, CellTiter-Glo, qHTS (AID 1347060); conditions: SU-DIPG-XVII viability, CellTiter-Glo ATP luminescence;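 for AC50: cells exposed to compound for 48 hours before viability readout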
[2] = growth inhibition of DIPG glioma cells, dose response, cell-based, SU-DIPG-XIII, MIPE4.0, CellTiter-Glo, qHTS (AID 1347061; cut-off not given, nearly all actives have AC50 up to about 37 µM;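 note: cells exposed to compound for 48 hours before readout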); conditions: SU-DIPG-XIII viability, CellTiter-Glo ATP luminescence
[3] = growth inhibition of DIPG glioma cells, dose response, cell-based, JHH-DIPG-1, MIPE4.0, CellTiter-Glo, qHTS (AID 1347062; cut-off not given, nearly all actives have AC50 up to about 27 µM;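 for AC50: cells exposed to compound for two days before readout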); conditions: JHH-DIPG-1 viability, CellTiter-Glo ATP luminescence
[4] = growth inhibition of DIPG glioma cells, dose response, cell-based, SU-DIPG-XIII, MIPE5.0, CellTiter-Glo, qHTS (AID 1347064; cut-off not given, nearly all actives have AC50 up to about 23 µM;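 for AC50: cells exposed to compound for 48 hours before the viability read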); conditions: SU-DIPG-XIII viability, CellTiter-Glo ATP luminescence
[5] = SU-DIPG-VI glioma cell viability, MIPE4.0 library, CellTiter-Glo luminescence, qHTS (AID 1347066; cut-off not given, nearly all actives have AC50 up to about 30 µM;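 note: cells exposed to compound for 48 hours before readout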); conditions: CellTiter-Glo ATP luminescence
[6] = JHH-DIPG-1 glioma cell viability, MIPE5.0 library, CellTiter-Glo luminescence, qHTS (AID 1347067); conditions: JHH-DIPG-1 glioma viability, CellTiter-Glo ATP luminescence;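 note: cells exposed to compound for 48 hours before readout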
[7] = SU-DIPG-XXV glioma cell viability, MIPE5.0 library, qHTS (AID 1347068; cut-off not given, nearly all actives have IC50 up to about 30 µM)
[8] = sensitizers of A549 cells to miR-34 induction, primary screen, imaging, A549 dox-inducible miR-34, nuclei and caspase counts (AID 1347080;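 active = compounds whose cell count with miR-34 switched on is under 0.7 times the count with it off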); conditions: A549 miR-34 inducible, Hoechst nuclei count, 48 h
[9] = survival rescue of mitochondrial mutant cells in low glucose, primary screen, MELAS cybrids, Rieske KO mouse fibroblasts, CellTiter-Glo (AID 1508586;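 active = mean z-score across replicates of 1.96 or higher in either the MELAS or the Rieske mutant cell line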;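 note: z relative to plate mean and SD of compound and empty wells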)
[10] = viability loss in pontine glioma line – cell-based, SU-DIPG-XXV, MIPE5.0, CellTiter-Glo, qHTS, dose response (AID 1347065); conditions: CellTiter-Glo ATP luminescence;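 note: cells exposed to compound for 48 hours before ATP readout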
[11] = growth inhibition of DIPG glioma cells, dose response, cell-based, SU-DIPG-IV, MIPE4.0, CellTiter-Glo, qHTS (AID 1347063; cut-off not given, nearly all actives have AC50 up to about 30 µM;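 note: compound exposure lasted 48 hours before the viability readout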); conditions: SU-DIPG-IV viability, CellTiter-Glo ATP luminescence
[12] = stronger effect = lower value, cell number ratio, induced over uninduced
[13] = measured here: relative caspase fold change +Dox/-Dox
[14] = measured here: total cells with miR-34 induction, stronger effect = lower value
[15] = measured here: total cells without miR-34 induction
[16] = MELAS cybrid survival, CellTiter-Glo 48 h, stronger effect = higher value
[17] = Rieske KO mouse fibroblast survival, CellTiter-Glo 72 h

CNC(=O)c1ccc2cc(C3(O)CCn4cncc43)ccc2c1 (stereo not drawn)
8650: cell count [8, 15]
-0.147: z-score [9, 17]
8020: cell count [8, 14]
inactive: outcome [1] | outcome [2] | outcome [3] | outcome [4] | outcome [5] | outcome [6] | outcome [7] | fold change [8, 12] 0.927 | z-score [9, 16] 0.566
0.607: fold change [8, 13]

CC1(C)S[C@H]2[C@H](NC(=O)[C@@H](N)c3ccc(O)cc3)C(=O)N2[C@H]1C(=O)O
active: AC50 [2] 23.5 µM | AC50 [3] 1.32 µM
inactive: outcome [1] | outcome [10] | outcome [5] | outcome [6] | outcome [7]

Cc1nc(NC(=O)N2CCC[C@H]2C(N)=O)sc1-c1ccnc(C(C)(C)C(F)(F)F)c1
active: AC50 [1] 5.9 µM | AC50 [2] 1.87 µM | AC50 [11] 1.05 µM | AC50 [4] 4.68 µM | AC50 [10] 3.32 µM | AC50 [5] 1.66 µM

CC(C)C[C@H](CC(=O)O)C(=O)N[C@@H](Cc1c[nH]c2ccccc12)C(=O)N[C@@H](C)c1ccccc1
inactive: outcome [1] | outcome [2] | outcome [3] | outcome [6] | outcome [7]
active: AC50 [10] 16.6 µM

CCNC(=O)[C@H]1O[C@@H](n2cnc3c(N)nc(NCCc4ccc(CCC(=O)O)cc4)nc32)[C@H](O)[C@@H]1O
inactive: outcome [1] | outcome [2] | outcome [3] | outcome [10] | outcome [5] | outcome [6] | outcome [7]

Cc1cnc(-c2cc(N3CCN(C(=O)CCS(C)(=O)=O)CC3)ncc2Cl)c(C)c1
10000: cell count [8, 15]
8550: cell count [8, 14]
0.28: z-score [9, 17]
0.666: fold change [8, 13]
inactive: outcome [1] | outcome [2] | outcome [11] | outcome [4] | outcome [10] | outcome [5] | outcome [6] | outcome [7] | fold change [8, 12] 0.856 | z-score [9, 16] -0.296
